nsP2pro inh – Primary qHTS for inhibitors of NSP2Pro chikungunya virus (CHIKV). AID 1964107, 2024. 1.1% of 31,000 active. FRET peptide cleavage, nsP2pro, fluorescence 1 h. Polyprotein P1234 (Chikungunya virus (strain S27-African prototype)), Q8JUX6. Potency, µM (doses to about 24.9 µM), hits mostly inhibitors; note: nearly all actives have a fitted effect of over 60% in size
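Enzyme 150 nM, substrate 2.5 uM (both final); Tris-HCl 10 mM pH 8.0 + 0.01% Tween 20; cpd up to 25 uM, 7 pts; 15 min preinc., 1 h RT; fluorescence ex 525/em 598.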
nsP2 cell sec – Secondary cell base assay for inhibitors of NSP2Pro Chikungunya virus (CHIKV) | shares compounds with nsP2pro inh | cell-based CHIKV nsP2 protease reporter assay | Potency, µM (series often up to 51.1 µM), actives largely listed as inhibitors | 10% of 450 active | AID 1964100, 2024; note: nearly all actives have a fitted effect of over 70% in size
NSP2 full ctr – Selectivity profile for inhibitors of NSP2Pro chikungunya virus (CHIKV): Full length NSP2 enzyme counterscreen (CHIKV-NSP2). shares compounds with nsP2pro inh. Full-length CHIKV NSP2 protease enzymatic counterscreen. Potency, µM (top dose mostly 50.7 µM), most hits filed as inhibitors. 39% of 410 active. AID 1964101, 2024; note: nearly all actives have a fitted effect of over 65% in size
Furin counterscr – Selectivity profile for inhibitors of NSP2Pro chikungunya virus (CHIKV): Human furin counterscreen. shares compounds with nsP2pro inh. Recombinant human furin enzymatic counterscreen, fluorogenic substrate. Potency, µM (series often up to 50.6 µM), most hits filed as inhibitors. 6% of 410 active. AID 1964102, 2024
Target sequence (P09958 whole entry, looked up): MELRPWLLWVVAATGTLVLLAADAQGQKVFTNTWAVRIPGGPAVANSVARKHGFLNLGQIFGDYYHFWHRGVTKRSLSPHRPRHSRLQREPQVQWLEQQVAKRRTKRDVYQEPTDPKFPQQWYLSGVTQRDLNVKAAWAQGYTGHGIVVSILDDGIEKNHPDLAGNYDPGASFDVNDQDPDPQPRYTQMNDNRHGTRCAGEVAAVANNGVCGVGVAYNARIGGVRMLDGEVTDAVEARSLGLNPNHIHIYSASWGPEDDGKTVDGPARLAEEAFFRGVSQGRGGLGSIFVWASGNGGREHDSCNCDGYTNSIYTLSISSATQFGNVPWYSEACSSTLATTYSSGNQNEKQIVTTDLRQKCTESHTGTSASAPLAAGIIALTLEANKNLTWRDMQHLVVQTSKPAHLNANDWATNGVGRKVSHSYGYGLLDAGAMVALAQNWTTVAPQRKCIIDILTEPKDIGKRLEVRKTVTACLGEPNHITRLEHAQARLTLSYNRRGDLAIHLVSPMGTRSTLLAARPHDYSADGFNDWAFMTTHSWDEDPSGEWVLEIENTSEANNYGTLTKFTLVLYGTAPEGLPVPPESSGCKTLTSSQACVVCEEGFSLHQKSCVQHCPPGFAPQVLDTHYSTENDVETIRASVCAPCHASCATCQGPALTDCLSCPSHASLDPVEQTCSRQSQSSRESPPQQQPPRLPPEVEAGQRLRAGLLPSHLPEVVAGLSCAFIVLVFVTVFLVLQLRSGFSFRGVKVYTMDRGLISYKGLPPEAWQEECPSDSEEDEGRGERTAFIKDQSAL
NS23 peptide cs – Selectivity profile for inhibitors of NSP2Pro chikungunya virus (CHIKV): Endogenous NS2/3 peptide Counterscreen | shares compounds with nsP2pro inh | Purified CHIKV nsP2 protease, endogenous NS2/3 peptide cleavage | Potency, µM (doses to about 51 µM), usual class: inhibitors | 34% of 410 active | AID 1964103, 2024; note: nearly all actives have a fitted effect of over 55% in size
Papain cs – Selectivity profile for inhibitors of NSP2Pro chikungunya virus (CHIKV): Papain Counterscreen; 5% of 410 active; shares compounds with nsP2pro inh; purified papain protease activity, enzymatic inhibition; AID 1964104, 2024; Potency, µM (titrated, usually from 51 µM), hits mostly inhibitors
nsP2pro confirm – Confirmatory qHTS for inhibitors of NSP2Pro chikungunya virus (CHIKV); Potency, µM (titrated, usually from 25.5 µM), hits mostly inhibitors; shares compounds with nsP2pro inh; 43% of 410 active; CHIKV nsP2 protease enzymatic activity, qHTS; note: nearly all actives have a fitted effect of over 75% in size
HCV NS3 4A cs – Selectivity profile for inhibitors of NSP2Pro chikungunya virus (CHIKV): NS34A-HCV Counterscreen; shares compounds with nsP2pro inh; HCV NS3/4A protease biochemical counterscreen; Potency, µM (titrated, usually from 50.9 µM), usual class: inhibitors; 20% of 410 active; AID 1964106, 2024; note: nearly all actives have a fitted effect of over 55% in size
Of the large screens only hits and unclear results are named; the others gave an inactive call (follow-up assays come after a bar, where shown). The full list was thinned out, with hits kept by preference. Calls come from the whole dose curve.

CCCCS(=O)c1sc2nc(-c3cccs3)cc(-c3ccccc3)c2c1N (stereo not drawn)	nsP2pro inh 7µM | nsP2 cell sec inactive | NSP2 full ctr inactive | Furin counterscr inactive | NS23 peptide cs inactive | Papain cs inconclusive | nsP2pro confirm 14µM | HCV NS3 4A cs inactive
CNC(=O)c1cc(C2CC2)nc2onc(C3CCN([S+](=O)([O-])c4ccccc4)C3)c12 (stereo not drawn)	none
CC(C)(C)OC(=O)N1CCN(c2ccc(NCc3cc(-c4ccc(C#N)cc4)co3)cc2)CC1	none
CC(C)c1nn2c(=O)cc(COC(=O)Cc3ccccc3)nc2s1	none
COc1ccc(S(=O)(=O)ON=C2C=C(C)C(=O)C(C)=C2)cc1	nsP2pro inh inconclusive | nsP2 cell sec 2.24µM | NSP2 full ctr inconclusive | Furin counterscr inactive | NS23 peptide cs 6.51µM | Papain cs 9.19µM | nsP2pro confirm inconclusive | HCV NS3 4A cs inactive
COc1ccc(C[C@H](C)NC[C@@H](O)c2ccc(O)c(NC=O)c2)cc1	none
O=C1Nc2ccccc2CN(CC2CCCCC2)C12CCNC2 (stereo not drawn)	none
CCc1nc(NCCOC)ncc1C(=O)O	none
COc1cc(N2CCC(N3CCN(C)CC3)CC2)ccc1Nc1ncc(Cl)c(-c2c[nH]c3ccccc23)n1	none
COC(O)(CC(C)C)C1Oc2cc(C)[nH]c(=O)c2O1 (stereo not drawn)	nsP2pro inh 8.81µM | nsP2 cell sec inactive | NSP2 full ctr inactive | Furin counterscr inactive | NS23 peptide cs inactive | Papain cs inactive | nsP2pro confirm inactive | HCV NS3 4A cs inactive
CCN1CCN(C(c2ccc(Cl)cc2)c2ccc(Cl)cc2)CC1	none
CC(=O)C1CCC2C3CC=C4CC(O)CCC4(C)C3CCC12C (stereo not drawn)	none
CCCOc1ccccc1C(C)Nc1nc(-c2cccnc2)nc2c1CNC2 (stereo not drawn)	none
O=C1CCCC2=C1C(c1[nH]ncc1Cl)N=C(Nc1nc3c(Br)cccc3o1)N2 (stereo not drawn)	none
O=C1CO[C@H]2CN(c3ncccn3)C[C@H]2N1CC1CCCCC1	nsP2pro inh 2.2µM | nsP2 cell sec inactive | NSP2 full ctr inactive | Furin counterscr inconclusive | NS23 peptide cs 24µM | Papain cs inactive | nsP2pro confirm 3.7µM | HCV NS3 4A cs 9.4µM
Cc1cnc(-c2ccccc2C(F)F)nc1NCC1CN(c2cnccn2)C1	none
COCC1CN(C)CC12CCN(Cc1cccnc1)CC2 (stereo not drawn)	none
Nc1cc(-c2ccncc2)c[nH]c1=O	nsP2pro inh 3.5µM | nsP2 cell sec inactive | NSP2 full ctr inconclusive | Furin counterscr inactive | NS23 peptide cs inconclusive | Papain cs inactive | nsP2pro confirm inconclusive | HCV NS3 4A cs inactive
O=C(/C=C/c1ccc(O)c(O)c1)OC[C@H]1O[C@@H](OC2CCCCC2O)[C@H](O)[C@@H](O)[C@@H]1O (stereo partly drawn)	none
CC(C)c1c(-c2cnn(C(C)(C)C)c2)nc2c(C#N)c[nH]n2c1=O	none
Cc1cc2c(F)c(Oc3ncnn4cc(OC[C@@H](C)OC(=O)[C@H](C)N)c(C)c34)ccc2[nH]1	none
CC(=O)OCC(=O)C1(O)CCC2C3CCC4=CC(=O)CCC4(C)C3C(=O)CC21C (stereo not drawn)	none
O=C([C@H](Cc1ccc(O[S+](=O)([O-])c2cccnc2)cc1)N[S+](=O)([O-])c1ccccn1)N1CCN(c2ccccc2)CC1	none
CCC(=O)O[C@H]1C(C)(C)[C@H]([C@@H](O)C(=O)OC)[C@]2(C)C(=O)[C@@]1(O)[C@H]1O[C@]13C1CC(=O)O[C@@H](c4ccoc4)[C@]1(C)CCC32 (stereo partly drawn)	nsP2pro inh inconclusive | nsP2 cell sec inactive | NSP2 full ctr inconclusive | Furin counterscr inactive | NS23 peptide cs inactive | Papain cs inactive | nsP2pro confirm inconclusive | HCV NS3 4A cs inconclusive
Cc1cc(NC(=S)N2CCN(c3cccc(C(F)(F)F)c3)CC2)nc2ccccc12	none
C/C=C(\C)C(=O)OC1C2(O)CC3=C4CC(=O)OC(c5ccoc5)C4(C)CCC3C(C)(C2=O)C(C(OC(C)=O)C(=O)OC)C1(C)C (stereo not drawn)	none
Cc1c(C(=O)Nc2ccc(N3CCC(N4CCOCC4)CC3)c(C#N)c2)cnn1-c1ccc(Cl)cc1	none
COC(=O)[C@H](OC(C)=O)[C@H]1C(C)(C)C(=O)[C@H]2CC3=C4CC(=O)O[C@@H](c5ccoc5)[C@]4(C)CCC3[C@@]1(C)C2=O (stereo partly drawn)	none
CC(C)(C)OC(=O)N1CCN(c2ccc(NCc3ccc4c(c3)OCO4)cc2)CC1	nsP2pro inh inconclusive | nsP2 cell sec 6.51µM | NSP2 full ctr inactive | Furin counterscr inactive | NS23 peptide cs inactive | Papain cs inactive | nsP2pro confirm inactive | HCV NS3 4A cs inactive
Cc1cc(C)nc(NC(=S)N2CCN(c3nccs3)CC2)c1	none
Cc1ccc(-c2cc(C(=O)NCc3cccs3)nn3cnnc23)cc1	none
CN(CC(=O)N(Cc1ccc(C2CCCCC2)cc1)c1ccc(C(=O)O)cc1)S(=O)(=O)c1c(F)c(F)c(F)c(F)c1F	none
Cc1ccc(NC(=O)Nc2ccc3c(c2)N(C)C(=O)c2ccccc2S3)c(C)c1	none
Clc1ccc(-c2csc(NN=C3CCCC3)n2)cc1	none

Compound activity from PubChem.
